# Measurements reported in paper PMC7862700, “An all-to-all approach to the identification of sequence-specific readers for epigenetic DNA modifications on cytosine”.
# Tests used:
# Test in all cases: DAPPL (digital affinity profiling via proximity ligation, sequencing); 10 mM Tris-HCl pH 7.5, 50 mM NaCl, 1 mM DTT, 4% glycerol, room temperature, 30 min; GST-TFs on glutathione beads, 16-mer random dsDNA library, 0.1% formaldehyde crosslink after washing; high values mean tight binding
# FLI1 = molecular target: T1, FLI1 (Homo sapiens, UniProt Q01543 1-452); settings: protein: recombinant; tags: N-terminal GST; dsDNA, one strand shown
# T1 sequence: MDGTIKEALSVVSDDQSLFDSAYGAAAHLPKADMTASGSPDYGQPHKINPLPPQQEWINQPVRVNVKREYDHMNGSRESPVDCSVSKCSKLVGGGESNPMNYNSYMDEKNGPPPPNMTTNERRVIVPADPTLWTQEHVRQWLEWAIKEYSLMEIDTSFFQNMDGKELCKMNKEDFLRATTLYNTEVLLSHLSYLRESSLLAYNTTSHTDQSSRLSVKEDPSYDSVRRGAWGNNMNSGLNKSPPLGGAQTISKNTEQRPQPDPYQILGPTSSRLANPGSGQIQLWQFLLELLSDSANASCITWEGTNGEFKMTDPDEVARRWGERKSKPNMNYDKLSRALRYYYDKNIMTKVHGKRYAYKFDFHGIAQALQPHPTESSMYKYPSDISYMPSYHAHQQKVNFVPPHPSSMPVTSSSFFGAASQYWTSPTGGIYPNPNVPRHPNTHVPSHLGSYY
# Procedure, shortened: (§1)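 Binding signal is defined as a hexamer's read frequency for one factor over its frequency for the tag-only sample. To obtain reads, GST-fused human transcription factors were expressed in yeast, captured on glutathione beads, barcoded with DNA and pooled with that sample. Pools met 200 nmole of a 16-mer random double-stranded DNA library in Tris/NaCl/DTT/glycerol buffer for 30 min at room temperature before washing, 0.1% formaldehyde crosslinking, proximity ligation (BsaI/T4 ligase, 1 h, 37 °C), PCR and Illumina NextSeq500 sequencing.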
# ELK1 = molecular target: T2, ELK1 (Homo sapiens, UniProt P19419 1-428); settings: protein: recombinant; tags: N-terminal GST; dsDNA, one strand shown
# T2 sequence: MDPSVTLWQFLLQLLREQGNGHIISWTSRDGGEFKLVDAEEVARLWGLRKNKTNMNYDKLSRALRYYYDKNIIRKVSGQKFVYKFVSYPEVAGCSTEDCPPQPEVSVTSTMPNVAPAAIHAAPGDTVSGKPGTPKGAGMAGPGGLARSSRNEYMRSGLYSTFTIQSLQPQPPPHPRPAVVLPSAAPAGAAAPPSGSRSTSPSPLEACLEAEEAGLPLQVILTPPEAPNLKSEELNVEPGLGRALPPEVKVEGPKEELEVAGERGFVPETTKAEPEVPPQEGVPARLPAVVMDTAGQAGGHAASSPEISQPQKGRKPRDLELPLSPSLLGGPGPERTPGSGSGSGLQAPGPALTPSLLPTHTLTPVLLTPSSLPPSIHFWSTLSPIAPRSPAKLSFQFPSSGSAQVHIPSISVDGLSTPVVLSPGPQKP
# Procedure, shortened: as §1
# GABPA = molecular target: T3, GABPA (Homo sapiens, UniProt Q06546 1-454); settings: protein: recombinant; tags: N-terminal GST; dsDNA, one strand shown
# T3 sequence: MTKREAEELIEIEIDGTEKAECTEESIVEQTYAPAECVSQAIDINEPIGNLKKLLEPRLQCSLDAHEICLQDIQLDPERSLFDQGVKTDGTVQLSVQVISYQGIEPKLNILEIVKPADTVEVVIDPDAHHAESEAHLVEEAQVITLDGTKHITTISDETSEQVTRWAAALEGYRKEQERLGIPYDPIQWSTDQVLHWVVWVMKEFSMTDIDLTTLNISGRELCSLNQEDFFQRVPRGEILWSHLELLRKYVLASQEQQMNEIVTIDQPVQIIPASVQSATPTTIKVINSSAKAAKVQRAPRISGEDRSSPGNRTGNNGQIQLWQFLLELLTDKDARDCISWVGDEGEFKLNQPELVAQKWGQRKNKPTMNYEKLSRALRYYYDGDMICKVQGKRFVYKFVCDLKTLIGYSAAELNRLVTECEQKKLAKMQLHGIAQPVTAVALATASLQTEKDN
# Procedure, shortened: as §1
# ERG = molecular target: T4, ERG (Homo sapiens, UniProt P11308 1-479); settings: protein: recombinant; tags: N-terminal GST; dsDNA, one strand shown
# T4 sequence: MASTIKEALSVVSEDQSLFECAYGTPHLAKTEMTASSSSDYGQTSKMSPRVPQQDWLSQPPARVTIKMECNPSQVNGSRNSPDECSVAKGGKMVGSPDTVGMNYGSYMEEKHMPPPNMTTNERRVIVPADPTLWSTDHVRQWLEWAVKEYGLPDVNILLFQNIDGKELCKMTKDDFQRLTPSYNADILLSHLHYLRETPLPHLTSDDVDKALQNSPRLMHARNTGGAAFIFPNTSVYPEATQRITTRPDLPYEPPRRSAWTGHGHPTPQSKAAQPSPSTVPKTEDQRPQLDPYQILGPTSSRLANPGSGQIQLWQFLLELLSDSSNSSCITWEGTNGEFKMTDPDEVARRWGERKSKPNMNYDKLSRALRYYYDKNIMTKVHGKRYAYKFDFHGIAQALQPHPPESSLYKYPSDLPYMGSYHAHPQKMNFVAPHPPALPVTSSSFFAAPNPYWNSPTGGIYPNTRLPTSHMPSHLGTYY
# Procedure, shortened: as §1
# ELF1 = ELF1 (Homo sapiens, UniProt P32519 1-619); settings: protein: recombinant; tags: N-terminal GST; dsDNA, one strand shown
# ELF1, sequence (P32519 whole entry): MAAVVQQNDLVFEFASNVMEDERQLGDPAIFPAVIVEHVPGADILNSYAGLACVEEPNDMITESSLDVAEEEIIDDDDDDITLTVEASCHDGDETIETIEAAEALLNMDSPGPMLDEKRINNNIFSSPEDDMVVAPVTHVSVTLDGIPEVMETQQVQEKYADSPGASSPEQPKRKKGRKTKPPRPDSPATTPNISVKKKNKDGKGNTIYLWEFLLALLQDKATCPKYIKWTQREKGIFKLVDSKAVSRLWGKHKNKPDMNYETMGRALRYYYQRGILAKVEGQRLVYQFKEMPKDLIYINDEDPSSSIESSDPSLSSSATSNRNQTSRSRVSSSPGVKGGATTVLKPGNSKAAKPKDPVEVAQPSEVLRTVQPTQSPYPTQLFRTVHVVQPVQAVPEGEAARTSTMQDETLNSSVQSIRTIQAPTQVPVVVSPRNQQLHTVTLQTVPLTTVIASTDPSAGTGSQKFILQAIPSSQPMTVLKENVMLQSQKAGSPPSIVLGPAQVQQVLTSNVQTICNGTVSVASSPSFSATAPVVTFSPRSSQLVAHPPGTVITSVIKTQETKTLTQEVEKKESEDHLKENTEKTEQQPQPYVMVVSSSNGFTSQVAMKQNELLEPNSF
# Procedure, shortened: as §1
# EHF = molecular target: T5, EHF (Homo sapiens, UniProt Q9NZC4 1-300); settings: protein: recombinant; tags: N-terminal GST; dsDNA, one strand shown
# T5 sequence: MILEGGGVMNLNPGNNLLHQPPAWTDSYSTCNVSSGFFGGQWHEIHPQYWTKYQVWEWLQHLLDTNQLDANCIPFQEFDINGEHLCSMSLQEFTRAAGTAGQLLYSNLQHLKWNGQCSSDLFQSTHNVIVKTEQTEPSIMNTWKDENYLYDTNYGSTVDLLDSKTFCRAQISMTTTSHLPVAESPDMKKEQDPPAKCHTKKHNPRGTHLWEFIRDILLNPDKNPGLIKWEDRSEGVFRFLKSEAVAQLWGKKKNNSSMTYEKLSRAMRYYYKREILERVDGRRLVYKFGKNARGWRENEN
# Procedure, shortened: as §1
# SPI1 = SPI1 (Homo sapiens, UniProt P17947 1-270); settings: protein: recombinant; tags: N-terminal GST; dsDNA, one strand shown
# Procedure, shortened: as §1
# SPIB = SPIB (Homo sapiens, UniProt Q01892 1-262); settings: protein: recombinant; tags: N-terminal GST; dsDNA, one strand shown
# SPIB, sequence (Q01892 whole entry): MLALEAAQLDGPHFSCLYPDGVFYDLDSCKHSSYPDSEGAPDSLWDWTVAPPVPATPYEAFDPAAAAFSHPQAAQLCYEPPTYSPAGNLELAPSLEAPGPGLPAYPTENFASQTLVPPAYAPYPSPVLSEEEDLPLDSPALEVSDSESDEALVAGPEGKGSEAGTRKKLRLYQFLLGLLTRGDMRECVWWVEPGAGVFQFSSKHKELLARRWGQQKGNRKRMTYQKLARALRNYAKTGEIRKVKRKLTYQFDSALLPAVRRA
# Procedure, shortened: as §1
# ELK3 = molecular target: T6, ELK3 (Homo sapiens, UniProt P41970 1-407); settings: protein: recombinant; tags: N-terminal GST; dsDNA, one strand shown
# T6 sequence: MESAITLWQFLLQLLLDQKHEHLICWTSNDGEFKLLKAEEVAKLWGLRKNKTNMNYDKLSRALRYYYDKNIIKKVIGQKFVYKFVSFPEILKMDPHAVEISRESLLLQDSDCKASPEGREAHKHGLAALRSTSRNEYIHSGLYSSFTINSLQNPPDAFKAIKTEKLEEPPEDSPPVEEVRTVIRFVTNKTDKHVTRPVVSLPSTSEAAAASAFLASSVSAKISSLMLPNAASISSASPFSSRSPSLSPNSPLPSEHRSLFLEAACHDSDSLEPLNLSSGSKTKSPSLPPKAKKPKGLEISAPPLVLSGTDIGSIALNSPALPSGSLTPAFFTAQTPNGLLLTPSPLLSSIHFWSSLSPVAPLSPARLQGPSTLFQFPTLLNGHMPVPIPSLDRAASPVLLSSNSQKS
# Procedure, shortened: as §1
# FEV = molecular target: T7, FEV (Homo sapiens, UniProt Q99581 1-238); settings: protein: recombinant; tags: N-terminal GST; dsDNA, one strand shown
# T7 sequence: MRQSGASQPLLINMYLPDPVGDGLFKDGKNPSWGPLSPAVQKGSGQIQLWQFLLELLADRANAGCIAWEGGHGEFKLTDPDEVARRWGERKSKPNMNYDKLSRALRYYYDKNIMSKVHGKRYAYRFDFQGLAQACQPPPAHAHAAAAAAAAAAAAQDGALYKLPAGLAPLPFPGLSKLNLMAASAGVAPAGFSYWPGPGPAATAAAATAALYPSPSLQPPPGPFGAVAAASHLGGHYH
# Procedure, shortened: as §1
# ETV5 = ETV5 (Homo sapiens, UniProt P41161 1-510); settings: protein: recombinant; tags: N-terminal GST; dsDNA, one strand shown
# ETV5, sequence (P41161 whole entry): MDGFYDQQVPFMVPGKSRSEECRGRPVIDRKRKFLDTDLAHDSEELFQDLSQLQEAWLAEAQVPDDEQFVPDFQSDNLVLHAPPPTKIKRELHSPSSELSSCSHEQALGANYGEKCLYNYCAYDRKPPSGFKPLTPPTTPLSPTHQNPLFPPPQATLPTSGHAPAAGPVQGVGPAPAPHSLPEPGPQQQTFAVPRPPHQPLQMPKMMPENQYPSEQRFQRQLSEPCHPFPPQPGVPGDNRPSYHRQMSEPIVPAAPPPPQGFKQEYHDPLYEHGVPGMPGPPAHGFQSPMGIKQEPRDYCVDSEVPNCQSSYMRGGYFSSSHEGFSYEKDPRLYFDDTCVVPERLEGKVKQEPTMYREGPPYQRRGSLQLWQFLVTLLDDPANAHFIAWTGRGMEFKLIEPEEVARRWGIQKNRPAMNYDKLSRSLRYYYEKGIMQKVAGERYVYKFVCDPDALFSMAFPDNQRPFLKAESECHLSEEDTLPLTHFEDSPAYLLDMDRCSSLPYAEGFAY
# Procedure, shortened: as §1
# HSF1 = HSF1 (Homo sapiens, UniProt Q00613 1-529); settings: protein: recombinant; tags: N-terminal GST; chain copies: 3; dsDNA, one strand shown
# HSF1, sequence (Q00613 whole entry): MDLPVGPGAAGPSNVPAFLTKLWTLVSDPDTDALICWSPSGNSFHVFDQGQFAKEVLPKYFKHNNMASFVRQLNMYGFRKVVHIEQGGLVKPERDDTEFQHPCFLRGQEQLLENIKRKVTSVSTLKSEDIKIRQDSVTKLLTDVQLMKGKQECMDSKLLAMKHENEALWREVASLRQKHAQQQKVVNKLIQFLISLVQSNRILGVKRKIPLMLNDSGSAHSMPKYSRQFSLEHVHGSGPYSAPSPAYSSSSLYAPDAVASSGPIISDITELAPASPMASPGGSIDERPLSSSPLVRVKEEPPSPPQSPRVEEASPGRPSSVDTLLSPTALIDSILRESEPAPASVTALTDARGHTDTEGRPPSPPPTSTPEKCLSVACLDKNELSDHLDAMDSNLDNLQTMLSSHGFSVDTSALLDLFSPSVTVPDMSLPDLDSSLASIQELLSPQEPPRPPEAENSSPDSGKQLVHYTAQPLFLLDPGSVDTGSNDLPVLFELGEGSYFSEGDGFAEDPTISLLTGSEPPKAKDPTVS
# Procedure, shortened: as §1
# SPIC = molecular target: T8, SPIC (Homo sapiens, UniProt Q8N5J4 1-248); settings: protein: recombinant; tags: N-terminal GST; dsDNA, one strand shown
# T8 sequence: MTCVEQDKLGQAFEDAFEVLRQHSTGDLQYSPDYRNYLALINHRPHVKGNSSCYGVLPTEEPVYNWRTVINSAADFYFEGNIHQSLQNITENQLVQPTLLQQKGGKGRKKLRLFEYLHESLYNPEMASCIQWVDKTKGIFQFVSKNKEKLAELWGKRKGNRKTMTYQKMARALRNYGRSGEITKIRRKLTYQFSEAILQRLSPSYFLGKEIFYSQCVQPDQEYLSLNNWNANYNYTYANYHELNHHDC
# Procedure, shortened: as §1
# ELF4 = ELF4 (Homo sapiens, UniProt Q99607 1-663); settings: protein: recombinant; tags: N-terminal GST; dsDNA, one strand shown
# ELF4, sequence (Q99607 whole entry): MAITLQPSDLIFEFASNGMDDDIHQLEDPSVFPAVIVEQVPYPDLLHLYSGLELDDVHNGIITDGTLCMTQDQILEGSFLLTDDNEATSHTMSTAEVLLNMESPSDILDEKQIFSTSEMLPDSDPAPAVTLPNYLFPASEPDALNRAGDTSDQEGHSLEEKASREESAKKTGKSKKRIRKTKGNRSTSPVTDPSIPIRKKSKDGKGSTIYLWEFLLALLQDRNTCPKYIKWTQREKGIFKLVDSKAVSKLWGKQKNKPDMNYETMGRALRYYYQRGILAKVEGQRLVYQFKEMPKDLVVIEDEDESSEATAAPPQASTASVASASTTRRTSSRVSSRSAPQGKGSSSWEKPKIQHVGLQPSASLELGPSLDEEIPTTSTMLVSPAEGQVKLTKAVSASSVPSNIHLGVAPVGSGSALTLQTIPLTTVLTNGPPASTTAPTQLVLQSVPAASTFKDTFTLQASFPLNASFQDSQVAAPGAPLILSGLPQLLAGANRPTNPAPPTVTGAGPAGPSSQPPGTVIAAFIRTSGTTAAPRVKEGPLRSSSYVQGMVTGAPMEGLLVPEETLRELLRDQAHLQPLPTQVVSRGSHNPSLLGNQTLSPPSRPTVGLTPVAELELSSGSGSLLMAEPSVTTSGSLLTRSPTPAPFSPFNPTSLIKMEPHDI
# Procedure, shortened: as §1
# ELK4 = molecular target: T9, ELK4 (Homo sapiens, UniProt P28324-2 1-405); settings: protein: recombinant; tags: N-terminal GST; dsDNA, one strand shown
# T9 sequence: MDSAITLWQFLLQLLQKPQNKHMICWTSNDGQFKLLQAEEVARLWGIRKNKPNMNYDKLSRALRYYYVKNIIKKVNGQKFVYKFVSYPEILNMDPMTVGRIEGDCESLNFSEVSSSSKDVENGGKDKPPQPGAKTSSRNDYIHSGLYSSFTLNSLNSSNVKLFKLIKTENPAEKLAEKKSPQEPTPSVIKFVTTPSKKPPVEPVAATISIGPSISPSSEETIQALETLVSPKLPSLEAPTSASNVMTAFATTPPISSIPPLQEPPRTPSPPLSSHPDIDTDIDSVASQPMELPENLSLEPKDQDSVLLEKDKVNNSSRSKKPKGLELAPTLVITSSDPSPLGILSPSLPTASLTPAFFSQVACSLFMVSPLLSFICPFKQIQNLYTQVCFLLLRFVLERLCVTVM
# Procedure, shortened: as §1
# ETV2 = molecular target: T10, ETV2 (Homo sapiens, UniProt O00321 1-342); settings: protein: recombinant; tags: N-terminal GST; dsDNA, one strand shown
# T10 sequence: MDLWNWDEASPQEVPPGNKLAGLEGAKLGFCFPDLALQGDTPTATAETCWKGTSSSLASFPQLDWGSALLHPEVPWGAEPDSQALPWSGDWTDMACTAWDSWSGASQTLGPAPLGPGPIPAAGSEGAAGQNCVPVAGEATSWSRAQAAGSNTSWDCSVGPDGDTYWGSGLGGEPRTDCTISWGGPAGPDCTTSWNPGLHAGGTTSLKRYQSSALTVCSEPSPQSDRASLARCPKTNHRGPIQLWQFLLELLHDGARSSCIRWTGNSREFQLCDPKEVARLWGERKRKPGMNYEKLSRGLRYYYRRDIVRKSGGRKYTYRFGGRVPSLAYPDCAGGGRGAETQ
# Procedure, shortened: as §1
# ELF3 = molecular target: T11, ELF3 (Homo sapiens, UniProt P78545 1-371); settings: protein: recombinant; tags: N-terminal GST; dsDNA, one strand shown
# T11 sequence: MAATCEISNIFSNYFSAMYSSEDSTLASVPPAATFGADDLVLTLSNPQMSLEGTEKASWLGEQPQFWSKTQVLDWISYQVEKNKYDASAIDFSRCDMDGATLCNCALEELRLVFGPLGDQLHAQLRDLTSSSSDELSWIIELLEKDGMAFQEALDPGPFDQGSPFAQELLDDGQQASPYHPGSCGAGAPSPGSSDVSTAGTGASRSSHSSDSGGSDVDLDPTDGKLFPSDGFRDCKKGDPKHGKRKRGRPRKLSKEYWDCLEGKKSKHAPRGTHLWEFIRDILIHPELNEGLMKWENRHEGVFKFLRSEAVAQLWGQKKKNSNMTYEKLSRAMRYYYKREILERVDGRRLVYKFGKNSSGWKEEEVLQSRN
# Procedure, shortened: as §1
# CRX = CRX (Homo sapiens, UniProt O43186 1-299); settings: protein: recombinant; tags: N-terminal GST; dsDNA, one strand shown
# CRX, sequence (O43186 whole entry): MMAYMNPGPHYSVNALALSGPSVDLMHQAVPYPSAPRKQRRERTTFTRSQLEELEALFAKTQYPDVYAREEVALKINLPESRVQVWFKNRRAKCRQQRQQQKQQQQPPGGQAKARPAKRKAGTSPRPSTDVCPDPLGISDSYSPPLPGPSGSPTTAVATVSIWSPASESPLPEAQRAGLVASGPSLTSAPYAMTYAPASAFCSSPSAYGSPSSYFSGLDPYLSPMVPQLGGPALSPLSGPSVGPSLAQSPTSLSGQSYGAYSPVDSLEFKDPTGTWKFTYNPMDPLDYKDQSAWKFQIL
# Procedure, shortened: as §1
# ETV1 = ETV1 (Homo sapiens, UniProt P50549 1-477); settings: protein: recombinant; tags: N-terminal GST; dsDNA, one strand shown
# ETV1, sequence (P50549 whole entry): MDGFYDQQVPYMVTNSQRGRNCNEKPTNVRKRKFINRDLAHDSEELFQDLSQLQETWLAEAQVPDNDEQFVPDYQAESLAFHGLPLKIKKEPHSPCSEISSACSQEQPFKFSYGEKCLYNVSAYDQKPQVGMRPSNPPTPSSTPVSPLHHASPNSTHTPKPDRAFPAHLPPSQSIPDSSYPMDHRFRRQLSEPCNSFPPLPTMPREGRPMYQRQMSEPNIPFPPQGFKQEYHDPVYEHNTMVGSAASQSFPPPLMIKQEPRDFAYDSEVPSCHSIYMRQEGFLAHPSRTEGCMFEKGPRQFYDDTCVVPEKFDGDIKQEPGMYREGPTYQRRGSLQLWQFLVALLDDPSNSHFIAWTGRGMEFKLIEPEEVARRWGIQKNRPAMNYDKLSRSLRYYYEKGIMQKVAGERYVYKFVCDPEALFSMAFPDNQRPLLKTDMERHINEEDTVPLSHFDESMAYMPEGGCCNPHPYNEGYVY
# Procedure, shortened: as §1
sequence,measurement,setting,value
TTACCT,binding signal,FLI1,"1.12 fold enrichment (6-mer frequency, TF over GST control)"
same,binding signal,ELK1,"1.19 fold enrichment (6-mer frequency, TF over GST control)"
same,binding signal,GABPA,"1.32 fold enrichment (6-mer frequency, TF over GST control)"
same,binding signal,ERG,"1.17 fold enrichment (6-mer frequency, TF over GST control)"
same,binding signal,ELF1,"1.19 fold enrichment (6-mer frequency, TF over GST control)"
same,binding signal,EHF,"1.31 fold enrichment (6-mer frequency, TF over GST control)"
same,binding signal,SPI1,"1.19 fold enrichment (6-mer frequency, TF over GST control)"
same,binding signal,SPIB,"1.4 fold enrichment (6-mer frequency, TF over GST control)"
same,binding signal,ELK3,"1.22 fold enrichment (6-mer frequency, TF over GST control)"
same,binding signal,FEV,"1.26 fold enrichment (6-mer frequency, TF over GST control)"
same,binding signal,ETV5,"1.35 fold enrichment (6-mer frequency, TF over GST control)"
same,binding signal,HSF1,"1.45 fold enrichment (6-mer frequency, TF over GST control)"
same,binding signal,SPIC,"1.01 fold enrichment (6-mer frequency, TF over GST control)"
same,binding signal,ELF4,"1.21 fold enrichment (6-mer frequency, TF over GST control)"
same,binding signal,ELK4,"1.32 fold enrichment (6-mer frequency, TF over GST control)"
same,binding signal,ETV2,"1.32 fold enrichment (6-mer frequency, TF over GST control)"
same,binding signal,ELF3,"1.2 fold enrichment (6-mer frequency, TF over GST control)"
same,binding signal,CRX,"2.09 fold enrichment (6-mer frequency, TF over GST control)"
same,binding signal,ETV1,"1.32 fold enrichment (6-mer frequency, TF over GST control)"
